Assay [1] concerns the target Thyrotropin receptor (Homo sapiens) (UniProt P16473). As to the kind of experiment: qHTS assay to identify small molecule agonists of the thyroid stimulating hormone receptor (TSHR) signaling pathway (AID 1224843; calls by dose curve; also: nearly all actives have a fitted effect of over 45% in size; also: potency is read from the fitted curve at half-maximal effect). A digest of the protocol:
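Agonist-mode screen: TSHR HEK293 cells received test chemicals for half an hour at room temperature, then HTRF cAMP detection reagents for one hour prior to fluorescence measurement. Each chemical ran as a 15-concentration series, triplicated.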

Assay [2] can be described thus: qHTS assay to identify small molecule agonists of the hypoxia (HIF-1) signaling pathway - cell viability counter screen (AID 1224844; calls by dose curve; also: nearly all actives have a fitted effect of over 50% in size). A digest of the protocol:
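Same wells as the HIF-1 reporter screen; ME-180 cells carrying HRE-bla, 17 hr treatment at 37C; CellTiter-Glo luminescence read after 30 min at room temperature.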
(Quantitative high-throughput screening tests each substance at several concentrations.)

A short description of assay [3]: qHTS assay to identify small molecule agonists of H2AX (AID 1224845; active = well fitted activation curve with a large enough effect in the signal ratio in the repeat runs, not every such curve was filed as active; the % refers to the signal ratio). A digest of the protocol: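 Wild-type CHO-K1 cells, plated overnight, exposed 3hr at 37C to 15 concentrations (0.76% DMSO final). Lysed, then HTRF anti-pH2AX (S139) cryptate and anti-H2AX-d2 antibodies, 24 hr room temperature; 665/620 nm emission read.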
Assay [4] is described as follows: qHTS assay to identify small molecule agonists of the hypoxia (HIF-1) signaling pathway (AID 1224846; active = well fitted activation curve with a large enough effect in the signal ratio in the repeat runs, not every such curve was filed as active; the % refers to the signal ratio). A digest of the protocol:
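In ME-180 cells bearing an HRE-bla construct, 17 h treatment with DMSO-dissolved compounds at 37C was followed by CCF4-AM loading to quantify reporter induction.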

Assay [5] is described as follows: qHTS assay to identify small molecule agonists of H2AX - cell viability counter screen (AID 1224847; calls by dose curve; also: top concentration of the series differs between compounds; nearly all actives have a fitted effect of over 30% in size). The method in brief: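 CHO-K1 cells plated overnight at 37C, then exposed 3 h at 37C to compounds at 15 concentrations (0.76% DMSO final). Viability by CellTiter-Glo luminescence after 30 min at room temperature.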
Assay [6] is described as follows: qHTS assay to identify small molecule antagonists of the estrogen related receptor (ERR) signaling pathway from Tox21 library (AID 1224848). Also: nearly all actives have a fitted effect of over 50% in size. The method in brief: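 Quantitative high-throughput format: ERR reporter cells (2,000/well) pre-incubated 6 h, treated 18 h at 37 C with compounds in DMSO alongside positive and negative controls, then read by ONE-Glo luminescence.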

Assay [7] can be described thus: qHTS assay to identify small molecule agonists of the estrogen related receptor (ERR) signaling pathway from Tox21 library (AID 1224849; calls by dose curve; also: nearly all actives have a fitted effect of over 15% in size). As to conditions: ERR reporter cell line, ONE-Glo luciferase, 18 h; at 92.4 µM (top of the series) unless noted. A digest of the protocol: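 Reporter cells (ERR, NTP source) treated with Tox21 10K compounds 18 h, 37 C. Readout: ONE-Glo luminescence, 30 min RT.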

Assay [8] can be described thus: qHTS RealTime-Glo MT Cell Viability Assay in HepG2 cells - 24 hour (AID 1224867). Also: nearly all actives have a fitted effect of over 50% in size. The method in brief:
(§1)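 HepG2 cells (600/well) were dispensed with RealTime-Glo reagents, incubated 5 h at 37 °C, then treated with compounds in DMSO for up to 40 h. Nonlytic NanoLuc luminescence reflecting viable cells was read at each stated time point.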

Assay [9] can be described thus: qHTS RealTime-Glo MT Cell Viability Assay in HEK293 cells - 32 hour (AID 1224868). Also: nearly all actives have a fitted effect of over 50% in size. Also: potency is read from the fitted curve at half-maximal effect. As to activity change, negative = cytotoxic: top concentration of the series differs between compounds. A digest of the protocol: (§2)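 HEK293 cells seeded with NanoLuc/prosubstrate reagent, rested 5 h at 37 C, then dosed and kept at 37 C up to 40 h. Nonlytic real-time luminescence from viable cells read at 0, 8, 16, 24, 32 and 40 h.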
Assay [10] in a line: A CellTox Green Cytotoxicity Assay to monitor cytotoxicity in HEK293 cells - 0 hour (AID 1224869). Also: nearly all actives have a fitted effect of over 50% in size. A digest of the protocol: (§3)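 Homogeneous no-lysis format: HEK293 cell suspension mixed with CellTox Green reagent, seeded, incubated 5 h at 37 C/5% CO2, then dosed by pintool with compound in DMSO.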
A short description of assay [11]: qHTS RealTime-Glo MT Cell Viability Assay in HepG2 cells - 40 hour (AID 1224870). Also: nearly all actives have a fitted effect of over 50% in size. A digest of the protocol:
(§4)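 HepG2 cells (600/well) mixed with RealTime-Glo MT reagent, settled 5 h at 37 C/5% CO2 before compound addition. Nonlytic NanoLuc luminescence from viable-cell prosubstrate reduction read repeatedly during 40 h treatment at 37 C.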

A short description of assay [12]: A CellTox Green Cytotoxicity Assay to monitor cytotoxicity in HEK293 cells - 40 hour (AID 1224871). Also: nearly all actives have a fitted effect of over 45% in size. A digest of the protocol: as §3
The nature of assay [13]: qHTS RealTime-Glo MT Cell Viability Assay in HEK293 cells - 16 hour (AID 1224872). Also: nearly all actives have a fitted effect of over 50% in size. Also: potency is read from the fitted curve at half-maximal effect. As to activity change, negative = cytotoxicity: top concentration of the series differs between compounds. A digest of the protocol: as §2
Assay [14] can be described thus: qHTS RealTime-Glo MT Cell Viability Assay in HepG2 cells - 8 hour (AID 1224873). Also: nearly all actives have a fitted effect of over 55% in size. A digest of the protocol: as §4
Assay [15] in a line: qHTS RealTime-Glo MT Cell Viability Assay in HEK293 cells - 40 hour (AID 1224874). Also: nearly all actives have a fitted effect of over 50% in size. Also: potency is read from the fitted curve at half-maximal effect. As to conditions: RealTime-Glo luminescence; max response: active compounds read low. The method in brief: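 Measured as luminescence from the same continuously cultured HEK293 wells at successive time points (0, 8, 16, 24, 32, 40 h) after compound addition. Reagent present from seeding; dosing at 5 h; incubation 37 C.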

Assay [16] in a line: A CellTox Green Cytotoxicity Assay to monitor cytotoxicity in HEK293 cells - 24 hour (AID 1224875). Also: nearly all actives have a fitted effect of over 45% in size. A digest of the protocol: as §3
Assay [17] can be described thus: A CellTox Green Cytotoxicity Assay to monitor cytotoxicity in HepG2 cells - 16 hour (AID 1224876). Also: nearly all actives have a fitted effect of over 45% in size. A digest of the protocol: (§5)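 Fluorescent DNA-binding dye, 600 HepG2 cells/well, 5 h preincubation then compound in DMSO; same plates read at 0–40 h, 37 C.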
A short description of assay [18]: qHTS RealTime-Glo MT Cell Viability Assay in HepG2 cells - 32 hour (AID 1224877). Also: nearly all actives have a fitted effect of over 55% in size. The method in brief: as §1
The nature of assay [19]: A CellTox Green Cytotoxicity Assay to monitor cytotoxicity in HepG2 cells - 24 hour (AID 1224878). Also: nearly all actives have a fitted effect of over 45% in size. The method in brief: as §5
The nature of assay [20]: A CellTox Green Cytotoxicity Assay to monitor cytotoxicity in HepG2 cells - 40 hour (AID 1224879). Also: nearly all actives have a fitted effect of over 40% in size. The method in brief:
as §5

Values without a mark were called inactive. Records with an inconclusive call do not appear. The source made the active and inactive calls. Unless noted, calls follow the shape of the dose curve; as a rule, active = well fitted curve in the direction sought with a large enough effect in the repeat runs; inconclusive = weak or mixed curves; inactive = no such curve, though single readings can be large; an effect the other way counts as inactive or inconclusive.
% is scaled to controls: 0 for no effect and ±100 for the full control effect.

Chain of Thyrotropin receptor (Homo sapiens) (P16473 whole entry, looked up): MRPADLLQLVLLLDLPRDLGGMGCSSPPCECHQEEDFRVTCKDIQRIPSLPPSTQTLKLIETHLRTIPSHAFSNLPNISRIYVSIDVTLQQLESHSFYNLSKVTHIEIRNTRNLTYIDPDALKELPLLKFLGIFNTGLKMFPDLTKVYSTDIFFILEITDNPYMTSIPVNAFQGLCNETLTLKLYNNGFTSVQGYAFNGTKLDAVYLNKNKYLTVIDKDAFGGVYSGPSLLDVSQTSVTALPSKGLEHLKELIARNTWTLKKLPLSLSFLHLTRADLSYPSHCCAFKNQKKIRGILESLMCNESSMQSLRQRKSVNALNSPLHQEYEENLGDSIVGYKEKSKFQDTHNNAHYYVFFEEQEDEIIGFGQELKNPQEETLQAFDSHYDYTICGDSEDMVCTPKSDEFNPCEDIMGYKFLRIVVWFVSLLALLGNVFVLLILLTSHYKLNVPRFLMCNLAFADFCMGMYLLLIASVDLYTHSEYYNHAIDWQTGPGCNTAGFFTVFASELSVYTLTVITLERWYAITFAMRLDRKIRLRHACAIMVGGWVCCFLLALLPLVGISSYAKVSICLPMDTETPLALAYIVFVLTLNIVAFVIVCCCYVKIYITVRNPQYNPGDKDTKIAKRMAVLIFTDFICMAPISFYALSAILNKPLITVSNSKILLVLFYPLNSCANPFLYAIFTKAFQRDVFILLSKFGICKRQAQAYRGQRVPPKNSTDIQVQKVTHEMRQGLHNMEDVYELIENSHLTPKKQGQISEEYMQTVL

As for `O=C(O)c1cc(Cl)cc([N+](=O)[O-])c1Cl`, the Potency entry in assay [1], in assay [5], in assay [6], in assay [9], in assay [12] and in assay [13] was “inactive” in each case. In addition, in assay [20], the Potency result was “inactive”. Moreover, the compound was called inactive in assay [2], in [3], in assay [4], in assay [8], in assay [10] and in assay [11]. Also, the compound was called inactive in assay [14], in [16], in [17], in [18] and in assay [19]. In addition, the activity change, positive = activation in assay [7] was -9.65%. In addition, in [15], the max response was 21%.

Take `Cc1[nH]cnc1-c1ccc(Cl)cc1`: the Potency result in assay [1], in [5], in assay [9], in assay [12], in [13] and in [20] was “inactive” in each case. For the same compound, the outcome in assay [2], in assay [3], in [4], in assay [8], in [10] and in assay [11] was inactive. In addition, the outcome in [14], in assay [16], in assay [17], in assay [18] and in assay [19] was inactive. In assay [15], the max response is -3.17%.

`Oc1cn2c(n1)Nc1ccc(Cl)c(Cl)c1C2`: in assay [1], the Potency is 0.73 µM (active). In addition, the activity change, negative = cytotoxicity was -1.47% [at 15.8 µM] in assay [2], 0.633% [at 31.6 µM] in assay [5], -0.765% [at 15.8 µM] in [8] and 6.18% [at 15.8 µM] in assay [13]. For the same compound, the activation (H2AX phosphorylation) in assay [3] is -0.0397% [at 31.6 µM]. Further, in [4], the activation was -0.566% [at 15.8 µM]. The activity change, negative = cytotoxic in [9] is 9.1% [at 15.8 µM]; in assay [11], -4.5% [at 15.8 µM]. Moreover, the cytotoxicity in assay [10] was 0.503% [at 15.8 µM]; in [19], -5.44% [at 15.8 µM]. In addition, the values for the cytotoxicity increase in [12], in [17] and in [20] were 2.17% [at 15.8 µM], -4.2% [at 15.8 µM] and -8.09% [at 15.8 µM], respectively. Moreover, the viability change, negative = cytotoxic in [14] was -0.13% [at 15.8 µM]. In addition, the max response in [15] is 10.9%. The activity change in assay [16] is -3.58% [at 15.8 µM].

`CC(C)(C)c1nnc(NS(=O)(=O)c2ccc(N)cc2)s1`: the Potency entry in assay [1], in [5], in assay [9], in assay [12], in assay [13] and in assay [20] was “inactive” in each case. For the same compound, the outcome in assay [2], in assay [3], in assay [4], in [8], in assay [10] and in [11] was inactive. For the same compound, the outcome in assay [14], in [16], in [17], in [18] and in assay [19] was inactive. Besides, the max response in assay [15] was 2.09%.

Regarding `C[C@H](N)[C@H](O)c1cccc(O)c1`, the Potency entry in assay [1], in assay [5], in [9], in assay [13] and in assay [20] was “inactive” throughout. In addition, the call in [2], in assay [3], in [4], in [8], in assay [10] and in assay [11] was inactive. Further, the compound was called inactive in assay [14], in [16], in assay [17] and in assay [18]. Also, the max response in assay [15] is -0.629%.

Take `COCCc1ccc(OCC2CO2)cc1` (stereo unspecified): the Potency entry in assay [1], in assay [5], in assay [9], in assay [12], in assay [13] and in assay [20] was “inactive” throughout. Further, the call in assay [2], in assay [3], in [4], in assay [8], in [10] and in assay [11] was inactive. In addition, the outcome in [14], in assay [16], in assay [17], in assay [18] and in assay [19] was inactive. Moreover, the max response in [15] is 13.1%.

As to `Nc1cccc(O)c1`, the Potency result in assay [1], in [5], in assay [9], in [13] and in [20] was “inactive” throughout. For the same compound, the compound was classed as inactive in assay [2], in assay [3], in [4], in assay [10], in [11] and in assay [14]. The outcome in [16], in assay [17], in assay [18] and in assay [19] was inactive. Also, the max response in assay [15] was 3.53%.

Turning to `CC(=O)/C=C/C1C(C)=CCC(C)C1(C)C` (stereo unspecified), the Potency entry in assay [1], in assay [6], in [9], in [12], in assay [13] and in assay [20] was “inactive” throughout. Further, the compound was classed as inactive in [2], in assay [3], in assay [4], in assay [8], in assay [10] and in [11]. The compound was called inactive in [14], in [16], in assay [17] and in assay [18]. The activity change, positive = activation in [7] is -6.15%. Further, the max response in assay [15] was 1.21%.

As to `c1ccc2nccnc2c1`, the Potency result in assay [1], in assay [5], in assay [9], in assay [13] and in assay [20] was “inactive” each time. For the same compound, the call in assay [2], in assay [3], in assay [4], in assay [8], in assay [10] and in [11] was inactive. In addition, the result in [14], in assay [16], in assay [17], in assay [18] and in assay [19] was inactive. Moreover, the max response in [15] is 5.36%.

As for `C=C(C)C(=O)OCCNC(C)(C)C`, the Potency result in assay [1], in [6], in assay [9], in [12], in assay [13] and in [20] was “inactive” each time. The compound was called inactive in assay [2], in assay [3], in [4], in assay [8], in assay [10] and in assay [11]. In addition, the call in [14], in [16], in assay [17], in assay [18] and in assay [19] was inactive. Besides, the activity change, positive = activation in assay [7] was -2.14%. Also, the max response in assay [15] is 0.848%.

For the compound `O=C(O)Cc1cn(-c2ccccc2)nc1-c1ccc(Cl)cc1`, the Potency result in [1], in assay [5], in [9], in [12], in [13] and in assay [20] was “inactive” each time. Further, the result in assay [2], in [3], in assay [4], in [10], in [11] and in assay [14] was inactive. Further, the outcome in [16], in assay [17], in assay [18] and in assay [19] was inactive. In assay [15], the max response is -3.35%.

Consider `CCOc1cc([N+](=O)[O-])c(OCC)cc1N1CCOCC1`, for which the Potency entry in assay [1], in [5], in [12] and in assay [20] was “inactive” each time. Moreover, the call in [2], in assay [3], in [4], in assay [8], in assay [10] and in [14] was inactive. Also, the call in assay [16], in assay [17], in [18] and in [19] was inactive. Further, the Potency in assay [9] was 15.5 µM (active); in assay [13] it was 19.5 µM (active); in assay [15], 15.5 µM (active).
